{"source": "PubChem BioAssay (Tox21)", "key": {"[1]": {"assay": "qHTS assay for small molecule agonists of the p53 signaling pathway (AID 651631; calls by dose curve; note: nearly all actives have a fitted effect of over 15% in size)", "outline": "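Testing took place in human colorectal HCT-116 cells with stable p53RE-driven beta-lactamase. After 16 h of compound exposure at 37 °C, a FRET substrate was added and fluorescence recorded 2 h later.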"}, "[2]": {"assay": "qHTS assay for small molecules that induce genotoxicity in human embryonic kidney cells expressing luciferase-tagged ATAD5 - cell viability (AID 651634; calls by dose curve; note: nearly all actives have a fitted effect of over 25% in size; note: potency is the fitted concentration of half-maximal effect)", "outline": "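Viability read: CellTiter-Fluor fluorescence, 30 min at 37C. Cells: HEK293T, luciferase-tagged ATAD5. Exposure: 15.5 hr, 37C, 5% CO2, compound or DMSO vehicle.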"}, "[3]": {"assay": "qHTS assay for small molecule disruptors of the mitochondrial membrane potential - cell viability (AID 720634; calls by dose curve;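 note: human HepG2 liver cancer cells; nearly all actives have a fitted effect of over 20% in size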)", "outline": "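HepG2, 1 hr compound, 37 C. ATP luminescence via CellTiter-Glo, 30 min RT, same well as m-MPI.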"}, "[4]": {"assay": "qHTS assay for small molecule disruptors of the mitochondrial membrane potential (AID 720635); note: potency is the fitted concentration of half-maximal effect", "outline": "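HepG2 cells (2,000/well) attached overnight at 37C, then took compound for 1 hr at 37C, 5% CO2. Mito-MPS dye was added for 30 min; fluorescence was read at 490/535 nm (monomers) and 540/590 nm (aggregates).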"}, "[5]": {"assay": "qHTS assay to test for compound auto fluorescence at 590 nm (red) in HepG2 cells (AID 720674)", "outline": "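Compound auto-fluorescence is scored relative to Rose Bengal sodium, measured at 540/590 nm in live HepG2 cultures after 1 hr compound contact (37 C, 5% CO2).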"}, "[6]": {"assay": "qHTS assay to test for compound auto fluorescence at 535 nm (green) in HepG2 cells (AID 720675)"}, "[7]": {"assay": "qHTS assay to test for compound auto fluorescence at 460 nm (blue) in HEK293 cells (AID 720678)", "outline": "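Cells were seeded and left to adhere for 4-5 hr at 37C. Compounds were then pin-transferred. After an overnight incubation at 37C under 5% CO2, intrinsic fluorescence at 405/460 nm was measured and referenced to triamterene.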"}, "[8]": {"assay": "qHTS assay to test for compound auto fluorescence at 590 nm (red) in HEK293 cells (AID 720679)", "outline": "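Each well held 2,000 HEK293 cells in medium containing 10% dialyzed FBS. Following 4-5 hr attachment at 37C, 23 nL test compound or DMSO was added; plates sat overnight, and red fluorescence (540/590nm) was recorded.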"}, "[9]": {"assay": "qHTS assay to test for compound auto fluorescence at 535 nm (green) in HEK293 cells (AID 720680)"}, "[10]": {"assay": "qHTS assay to test for compound auto fluorescence at 460 nm (blue) in HEK293 cell free culture (AID 720681)", "outline": "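Test compounds were pinned into cell-free culture medium (DMEM with 10% FBS) and fluorescence was read directly at Ex/Em 405/460 nm. Signals were expressed as fluorescence equivalents of triamterene, with DMSO vehicle as control.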"}, "[11]": {"assay": "qHTS assay to test for compound auto fluorescence at 535 nm (green) in HEK293 cell free culture (AID 720682)", "outline": "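DMEM + 10% FBS, cell-free; cpd or DMSO pinned in; Ex485/Em535 read; output as fluorescein-equivalent signal.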"}, "[12]": {"assay": "qHTS assay to test for compound auto fluorescence at 590 nm (red) in HEK293 cell free culture (AID 720683)", "outline": "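Tox21 10K library compounds were pinned into cell-free DMEM with 10% FBS and fluorescence was read at excitation 540 nm. Activity is expressed as Rose Bengal sodium equivalency.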"}, "[13]": {"assay": "qHTS assay to test for compound auto fluorescence at 590 nm (red) in HepG2 cell free culture (AID 720684)", "outline": "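Measured in medium alone (MEM containing 10% FBS) following pintool addition of compound; emission at 590 nm with 540 nm excitation, referenced to Rose Bengal sodium.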"}, "[14]": {"assay": "qHTS assay to test for compound auto fluorescence at 460 nm (blue) in HepG2 cell free culture (AID 720685)", "outline": "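Compound (23 nL) or DMSO pinned into cell-free MEM with 10% FBS; blue fluorescence read at 405/460 nm excitation/emission, expressed as auto-fluorescence equivalency to triamterene.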"}, "[15]": {"assay": "qHTS assay to test for compound auto fluorescence at 535 nm (green) in HepG2 cell free culture (AID 720686)"}, "[16]": {"assay": "qHTS assay to test for compound auto fluorescence at 460 nm (blue) in HepG2 cells (AID 720687)", "outline": "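Cells (2,000/well in MEM with 10% FBS) attached overnight at 37 C, then were exposed to compound or DMSO for 1 hr at 37 C, 5% CO2. Fluorescence read at Ex/Em 405/460 nm, expressed as triamterene-equivalent signal.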"}, "[17]": {"assay": "qHTS assay for small molecules that induce genotoxicity in human embryonic kidney cells expressing luciferase-tagged ATAD5 (AID 651632); note: nearly all actives have a fitted effect of over 15% in size; note: potency is the fitted concentration of half-maximal effect", "outline": "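Luminescent reporter readout, HEK293T ATAD5-luc line: 16 hr drug exposure (37C, 5% CO2) followed by Amplite, 30 min RT.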"}, "[18]": {"assay": "qHTS assay for small molecule agonists of the p53 signaling pathway - cell viability (AID 651633; calls by dose curve; note: nearly all actives have a fitted effect of over 30% in size; note: potency is the fitted concentration of half-maximal effect)", "outline": "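p53RE-bla cells, seeded at 4,000 per well and rested 5 h at 37 C/5% CO2, received compounds in DMSO for 16 h at 37 C. CellTiter-Glo was then added, and luminescence was read after 30 min at room temperature to gauge cytotoxicity.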"}, "[19]": {"target": "Glucocorticoid receptor (Homo sapiens) (UniProt P04150)", "sequence (P04150 whole entry, looked up)": "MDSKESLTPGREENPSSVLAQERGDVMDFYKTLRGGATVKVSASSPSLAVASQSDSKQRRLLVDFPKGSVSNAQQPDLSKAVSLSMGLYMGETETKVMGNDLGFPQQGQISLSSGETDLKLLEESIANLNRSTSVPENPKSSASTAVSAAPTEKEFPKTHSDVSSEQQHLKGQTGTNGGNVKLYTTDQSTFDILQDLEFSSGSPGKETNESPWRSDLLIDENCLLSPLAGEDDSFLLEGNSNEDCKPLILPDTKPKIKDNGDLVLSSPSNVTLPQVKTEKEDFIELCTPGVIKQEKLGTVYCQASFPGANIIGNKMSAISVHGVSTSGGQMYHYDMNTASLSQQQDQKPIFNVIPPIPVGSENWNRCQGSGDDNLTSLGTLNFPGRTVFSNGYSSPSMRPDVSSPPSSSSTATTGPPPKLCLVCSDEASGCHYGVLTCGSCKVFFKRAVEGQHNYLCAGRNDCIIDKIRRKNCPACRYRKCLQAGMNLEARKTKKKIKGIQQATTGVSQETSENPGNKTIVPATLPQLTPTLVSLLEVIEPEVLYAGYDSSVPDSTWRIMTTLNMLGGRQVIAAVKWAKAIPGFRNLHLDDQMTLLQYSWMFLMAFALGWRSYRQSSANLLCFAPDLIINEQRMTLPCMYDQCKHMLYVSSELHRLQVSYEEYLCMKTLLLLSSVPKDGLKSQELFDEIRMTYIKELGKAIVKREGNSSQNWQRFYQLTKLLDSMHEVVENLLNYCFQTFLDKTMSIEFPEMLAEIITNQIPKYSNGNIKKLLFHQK", "assay": "qHTS assay to identify small molecule agonists of the glucocorticoid receptor (GR) signaling pathway (AID 720691; active = well fitted activation curve with a large enough effect in the signal ratio in the repeat runs, not every such curve was filed as active; inconclusive = weak or mixed curves, or effect the other way; inactive = no such curve, though single readings can be large or run the other way; the % refers to the signal ratio)", "details": "GR-bla HeLa, beta-lactamase reporter ratio, 18 h; activation: at 62.4 µM (top of the series)", "outline": "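qHTS in GR-bla HeLa cells: 4 h settling at 37 C/5% CO2, 18 h compound incubation at 37 C, 2 h LiveBLAzer B/G FRET substrate at room temperature, fluorescence intensity measured.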"}}, "note": "“And” between values parts separate entries of the source, which are not always exact repeats. Identical values can stand only once. The source made the active and inactive calls. A call without a number means that no potency is given here. Unless noted, calls come from the whole dose curve; as a rule, active = well fitted curve in the direction sought with a large enough effect in the repeat runs; inconclusive = weak or mixed curves; inactive = no such curve, though single readings can be large; an effect the other way counts as inactive or inconclusive."}
{"smiles": "O=C1C[C@@H]2OCC=C3CN4CC[C@]56c7ccccc7N1[C@H]5[C@H]2[C@H]3C[C@H]46", "values": [{"measurement": "Potency", "setting": "[1]", "result": "inactive"}, {"measurement": "Potency", "setting": "[2]", "result": "inactive"}, {"measurement": "Potency", "setting": "[3]", "result": "inactive"}, {"measurement": "Potency", "setting": "[4]", "result": "inactive"}, {"measurement": "outcome", "setting": "[5]", "result": "inactive"}, {"measurement": "Potency", "setting": "[6]", "result": "inactive"}, {"measurement": "Potency", "setting": "[7]", "result": "inactive"}, {"measurement": "outcome", "setting": "[8]", "result": "inactive"}, {"measurement": "outcome", "setting": "[9]", "result": "inactive"}, {"measurement": "Potency", "setting": "[10]", "result": "inactive"}, {"measurement": "outcome", "setting": "[11]", "result": "inactive"}, {"measurement": "outcome", "setting": "[12]", "result": "inactive"}, {"measurement": "outcome", "setting": "[13]", "result": "inactive"}, {"measurement": "Potency", "setting": "[14]", "result": "inactive"}, {"measurement": "Potency", "setting": "[15]", "result": "inactive"}, {"measurement": "Potency", "setting": "[16]", "result": "inactive"}]}
{"smiles": "CN(C)C(=S)SSC(=S)N(C)C", "values": [{"measurement": "Potency", "setting": "[17]", "result": "19.1 µM (active)"}, {"measurement": "Potency", "setting": "[18]", "result": "29.8 µM (active) and 26.9 µM (active) and 27.3 µM (active)"}, {"measurement": "Potency", "setting": "[2]", "result": "6.68 µM (active) and 26.9 µM (active)"}, {"measurement": "Potency", "setting": "[3]", "result": "inactive"}, {"measurement": "Potency", "setting": "[4]", "result": "335 nM (active) and 30.2 µM (active) and 54.5 nM (active)"}, {"measurement": "outcome", "setting": "[5]", "result": "inactive"}, {"measurement": "Potency", "setting": "[6]", "result": "inactive"}, {"measurement": "Potency", "setting": "[7]", "result": "inactive"}, {"measurement": "outcome", "setting": "[8]", "result": "inactive"}, {"measurement": "outcome", "setting": "[9]", "result": "inactive"}, {"measurement": "Potency", "setting": "[10]", "result": "inactive"}, {"measurement": "outcome", "setting": "[11]", "result": "inactive"}, {"measurement": "outcome", "setting": "[12]", "result": "inactive"}, {"measurement": "outcome", "setting": "[13]", "result": "inactive"}, {"measurement": "Potency", "setting": "[14]", "result": "inactive"}, {"measurement": "Potency", "setting": "[15]", "result": "inactive"}, {"measurement": "Potency", "setting": "[16]", "result": "inactive"}, {"measurement": "activation", "setting": "[19]", "result": "-15.4% [inconclusive] (active) and -4.77% [inconclusive] (active)"}]}
{"smiles": "COP(=S)(OC)Oc1nc(Cl)c(Cl)cc1Cl", "values": [{"measurement": "Potency", "setting": "[17]", "result": "inactive"}, {"measurement": "Potency", "setting": "[18]", "result": "inactive"}, {"measurement": "Potency", "setting": "[2]", "result": "inactive"}, {"measurement": "Potency", "setting": "[3]", "result": "inactive"}, {"measurement": "Potency", "setting": "[4]", "result": "48.5 µM (active)"}, {"measurement": "outcome", "setting": "[5]", "result": "inactive"}, {"measurement": "Potency", "setting": "[6]", "result": "inactive"}, {"measurement": "Potency", "setting": "[7]", "result": "inactive"}, {"measurement": "outcome", "setting": "[8]", "result": "inactive"}, {"measurement": "outcome", "setting": "[9]", "result": "inactive"}, {"measurement": "Potency", "setting": "[10]", "result": "inactive"}, {"measurement": "outcome", "setting": "[11]", "result": "inactive"}, {"measurement": "outcome", "setting": "[12]", "result": "inactive"}, {"measurement": "outcome", "setting": "[13]", "result": "inactive"}, {"measurement": "Potency", "setting": "[14]", "result": "inactive"}, {"measurement": "Potency", "setting": "[15]", "result": "inactive"}, {"measurement": "Potency", "setting": "[16]", "result": "inactive"}, {"measurement": "Potency", "setting": "[19]", "result": "inactive"}]}
